Out of some 1,200 compounds screened, about 110 (9.2%) were called active. Roughly 8% stayed inconclusive and do not appear here.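 How the source made its calls: active means pathway reporter half-maximal dose under half the control reporter's, or control reporter unaffected while pathway reporter is inhibited; inconclusive means either signal flat at 30 to 70% inhibition or poorly fitted; inactive means the rest.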 Not all results are given here. Measured potencies and affinities stand elsewhere.
Experiment: TES1-eGFP NF-kB reporter inhibition versus Tet-On dsRED, dose response, selectivity assay for LMP1 NF-kB inhibitor project, imaging, HEK293T, dual-color eGFP/dsRED, cherry-picks (AID 588398)
Conditions: 48 h; HEK293T Tet-On dsRED counter-screen channel, at 19.5 µM (top of the series)

| Compound | outcome |
| --- | --- |
| CCOC(=O)C1=C(C)N(C)C(=O)NC1c1ccccc1OC (stereo unspecified) | inactive |
| O=C(Nc1cc(S(=O)(=O)N2CCOCC2)ccc1Cl)c1ccncc1 | inactive |
| O=C1C2CCCN2c2ccc(S(=O)(=O)N3CCOCC3)cc2N1Cc1ccccc1F (stereo unspecified) | inactive |
| CCn1nc(C(=O)Nc2nc(-c3ccccn3)cs2)c2ccccc2c1=O | inactive |
| COc1ccc(C2CC(C(F)(F)F)n3ncc(C(=O)NCc4cccnc4)c3N2)cc1OC (stereo unspecified) | inactive |
| C=CCN=C1NN=C(c2cc(C)n(CCOC)c2C)CS1 | inactive |
| Cc1cccc(C)c1NC(=O)CN(C)CC(=O)Nc1ccccc1Oc1ccccc1 | inactive |
| Cc1sc2nc(SCC(=O)OC(C)C)n(C)c(=O)c2c1C | inactive |
| O=C(c1ccc(Cl)cc1)N1CCN(CCOc2ccccc2)CC1 | inactive |
| Cc1cccc(Cn2cc(SCC(=O)Nc3nccs3)c3ccccc32)c1 | inactive |
| O=C(CSc1nc2ccccc2c(=O)n1CCCN1CCOCC1)Nc1ccc(Br)cc1 | inactive |
| O=C(Cn1cc(CNC(=O)C2CCCCC2)nn1)Nc1cc(C(F)(F)F)ccc1Cl | inactive |
| COc1ccc(C(=O)Nc2cccc(C(=O)N/N=C/c3ccc(OC)cc3OC)c2)cc1 | inactive |
| COc1ccc(NC(=O)c2cc3ccccc3oc2=O)cc1 | inactive |
| COc1cc(NC(=S)N2CCN(CCO)CC2)cc(OC)c1 | inactive |
| CCCc1nc(SCC(=O)NCc2ccco2)c2c(=O)n(C)c(=O)n(C)c2n1 | inactive |
| Oc1c(N=NC(=S)Nc2ccccc2F)c2ccccc2n1Cc1ccccc1F | inactive |
| O=C1C=Cc2cccc3ccc(O)c1c23 | inactive |
| COc1ccc(OC)c(CCNC(=O)CCn2nc(C)c3c(C)n(-c4ccccc4)nc3c2=O)c1 | inactive |
| Cc1ccc(C2=C/C(=C\c3cccnc3)C(=O)O2)cc1 | inactive |
| CC1S/C(=C(\C#N)C(=O)NCc2ccco2)N(Cc2ccco2)C1=O (stereo unspecified) | inactive |
| O=C(CCCN1C(=O)/C(=C/c2ccccc2Cl)SC1=S)NNC(=O)c1ccccc1Cl | inactive |
| O=C(O)CN1C(=O)/C(=C\c2ccccc2OCc2ccc(Cl)cc2Cl)SC1=S | inactive |
| CCc1ccc(/C=C2\SC(=S)N(CCCC(=O)NC3=NCCS3)C2=O)cc1 | inactive |
| COc1cc(/C=C2/SC(=S)N(Cc3ccccc3)C2=O)ccc1OCC(=O)O | inactive |
| CCCC(C)NC(C)C(=O)NC1CCCC1 (stereo unspecified) | inactive |

| Compound | outcome |
| --- | --- |
| COc1ccc(C(=O)Nn2c(SCC(=O)NCc3ccco3)nc3ccccc3c2=O)cc1 | inactive |
| O=C(Nc1ccc(Br)cc1)C1CC(O)CN1C(=O)OCc1ccccc1 (stereo unspecified) | inactive |
| CCOc1ccc(NC(=O)CCc2nnc3ccc(N4CCC5(CC4)OCCO5)nn23)cc1 | inactive |
| COc1ccc(N2CCN(c3ncnc4c3[nH]c3ccccc34)CC2)cc1 | inactive |
| CC1(C)CN(Cc2ccccc2)C(=O)[C@H]1CC(=O)Nc1ccccc1 | inactive |
| CC(=O)c1ccccc1OCC(=O)Nc1cccc(S(=O)(=O)N2CCCC2)c1 | inactive |
| Cc1ccc(C(=O)Nc2cccc(C(F)(F)F)c2)cc1Nc1ncnc2nc[nH]c12 | inactive |
| CC(=O)Nc1ccc(C=NNc2nnc(NN=Cc3ccc(NC(C)=O)cc3)c3ccccc23)cc1 | inactive |
| Cc1ccnc(NC(=O)c2cccc(NC(=O)c3ccc(Cl)c(Cl)c3)c2)c1 | inactive |
| COc1ccc(NC(=O)COC(=O)/C=C/c2ccc(OC)c(S(=O)(=O)N3CCOCC3)c2)cc1 | inactive |
| COc1ccc(C=C2CS(=O)(=O)CC(=Cc3ccc(OC)cc3)C2=O)cc1 | inactive |
| COC(=O)[C@@]1(Cc2ccccc2)[C@H]2C(=O)N(Cc3ccccc3)C(=O)[C@H]2[C@H]2CN=C(SCc3ccc(Cl)cc3)N21 | inactive |
| CCOc1ccc(NC(=S)N=Nc2c(O)[nH]c3ccccc23)cc1 | inactive |
| CC(NC(=O)CNC(=O)OCc1ccccc1)C(=O)N1CC(O)CC1C(=O)OCc1ccccc1 (stereo unspecified) | inactive |
| CCN1CCN(Cc2ccc(NC(=O)c3ccc(C)c(NC(=O)c4cccc5[nH]ccc45)c3)cc2C(F)(F)F)CC1 | inactive |
| Cc1ccc(C)c(Cn2c(O)c(N=NC(=S)Nc3ccccc3F)c3ccccc32)c1 | inactive |
| COc1cc(OC)cc(-c2cc3nc(C)c(CCC(=O)O)c(C)n3n2)c1 | inactive |
| O=C(C[n+]1ccccc1)N/N=C/c1ccc(O)cc1 | inactive |
| C#CCN(C[C@@H]1[C@@H](OC(=O)NCc2ccccc2F)[C@@H](OC(=O)NCc2ccccc2F)Cn2c(=O)ccc(=O)n21)S(=O)(=O)c1ccc(C)cc1 | inactive |
| Cc1ccc(-n2c(=O)c3c(c4cc(C)ccc4n3C)n(CC(=O)NCC3CCCO3)c2=O)cc1 (stereo unspecified) | inactive |
| Cc1ccnc(NC(=O)c2ccc(OCC3CCCO3)cc2)c1 (stereo unspecified) | inactive |
| CCOc1ccc(C(=O)NC(=S)N(Cc2ccccc2)Cc2ccccc2)cc1 | inactive |
| O=C(Nc1cc(Cl)ccc1Cl)C1Cc2ccccc2O/C1=N\O (stereo unspecified) | inactive |
| CCOC(=O)c1sc2nc(C)nc(NCc3ccccc3)c2c1C | inactive |
| COc1ccc(CN2C(=O)c3cccnc3C2Nc2cc(Cl)ccc2OC)cc1 (stereo unspecified) | inactive |
| CCC(=O)NC(c1cc(Cl)c2cccnc2c1O)C1CC1 (stereo unspecified) | inactive |

| Compound | outcome |
| --- | --- |
| CCC(=O)NC(c1ccc(C)cc1)c1cc(Cl)c2cccnc2c1O (stereo unspecified) | inactive |
| CC(=O)NC(c1ccc(Cl)cc1Cl)c1ccc2cccnc2c1O (stereo unspecified) | inactive |
| CN(C)S(=O)(=O)c1ccc(Cl)c(C(=O)NCCNC(=O)c2cc(S(=O)(=O)N(C)C)ccc2Cl)c1 | inactive |
| CCNc1nc(CN2CCOCC2)nc2sc3c(c12)CCC3 | inactive |
| Cc1nn(-c2ccccc2)c(Cl)c1C(=O)N1CCN(c2ncnc3c2cnn3-c2ccccc2)CC1 | inactive |
| O=c1nc(N/N=C/C=C/c2ccccc2)cn[nH]1 | inactive |
| CN(CCNC(=O)C1CCN(S(=O)(=O)N2CCOCC2)CC1)CCc1ccccc1 | inactive |
| O=C(N/N=C/c1cc2c3c(c1O)CCCN3CCC2)c1ccccc1O | inactive |
| CCOC(=O)C1CCN(S(=O)(=O)Cc2ccccc2)C1=O (stereo unspecified) | inactive |
| CCOC(=O)CCSc1nc(N2CCOCC2)c2c(c1C#N)CC(C)(C)OC2 | inactive |
| COc1ccc(C=NNc2nc3ccccc3s2)cc1 | inactive |
| C(=Cc1nc2ccccc2o1)c1ccc2c(c1)OCO2 | inactive |
| c1ccn2cc(-c3ccc4c(c3)OCCO4)nc2c1 | inactive |
| CC1CCN(CCOc2ccc(C(=O)c3ccccc3)cc2)CC1 | inactive |
| CCC(C)[C@H](NC(=O)NCc1cccnc1)C(=O)OC (stereo partly specified) | inactive |
| Cc1cc(C(=O)COc2cccnc2[N+](=O)[O-])c(C)n1-c1ccccc1F | inactive |
| CCOc1ccc(Nc2ncnc3ccc([N+](=O)[O-])cc23)cc1 | inactive |
| O=C1CCCCC1Sc1nnc(-c2ccc3c(c2)OCO3)o1 (stereo unspecified) | inactive |
| C=CCn1c(=O)/c(=C/c2ccc(Cl)cc2)s/c1=C(\C#N)c1nnc2n1CCCCC2 | inactive |
| Cc1ccc(OCC(=O)NNC(=S)NC(=O)C2CCCCC2)c(C)c1 | inactive |
| Cc1cc(NC(=O)c2ccc(C)s2)n(-c2nc3ccccc3[nH]2)n1 | inactive |
| COc1ccc(OC)c(NC(=O)COC(=O)COc2ccc(Nc3ccccc3)cc2)c1 | inactive |
| C(=Cc1cnc2ccccc2n1)c1ccc2c(c1)OCO2 | inactive |
| CCOc1ccc(NC(=O)c2ccc(N3CC4CC(C3)c3cccc(=O)n3C4)c(NC(=O)c3cccnc3)c2)cc1 (stereo unspecified) | inactive |
| COc1ccc(N2C(=O)C(Cl)=C(NCc3ccccc3)C2=O)cc1 | inactive |
| CCOc1ccccc1/C=C/c1onc(C)c1S(=O)(=O)N1CCC(C(=O)N(CC)CC)CC1 | inactive |

| Compound | outcome |
| --- | --- |
| Cc1ccc(S(=O)(=O)N2CCN(C(=O)COC(=O)COc3ccc(Cl)cc3)CC2)c(C)c1 | inactive |
| CCOC(=O)N1CCC(NC(=O)C2CCCN(Cc3nc(-c4cccc(Cl)c4)oc3C)C2)CC1 (stereo unspecified) | inactive |
| COc1ccc(S(=O)(=O)N2CCCCCC2)cc1C(=O)OCc1cccc(OC)c1OC | inactive |
| Fc1cccc(Cl)c1/C=N/n1c(-c2cccnc2)n[nH]c1=S | inactive |
| CC(=O)c1cccc(NC(=O)Nc2ccc(C(=O)N3CCOCC3)cc2)c1 | inactive |
| O=C(c1ccccc1Br)N1CCN(Cc2ccc3c(c2)OCO3)CC1 | inactive |
| CC(=O)NC(c1ccc(Cl)cc1)c1ccc2cccnc2c1O (stereo unspecified) | inactive |
| CCC(=O)NC(c1ccc(Cl)cc1Cl)c1ccc2cccnc2c1O (stereo unspecified) | inactive |
| Cc1ccc2[nH]c3c(c2c1)CCCC3NC(=O)CCl (stereo unspecified) | inactive |
| Cc1cccc(-n2c(O)c(C=Nc3c(C)n(C)n(-c4ccccc4)c3=O)c3ccccc3c2=O)n1 | inactive |
| CC(=O)OC1CCC2(C)C(CCC3C4CC=C(C(C)=O)C4(C)OC(=O)CC32)C1 (stereo unspecified) | inactive |
| O=C1NC(=O)/C(=C\c2ccc(OCc3cccc(C(=O)O)c3)c(Cl)c2)N1 | inactive |
| CN1CCN(C(=O)C2=C[C@@H](C(C)(C)C)C[C@@H](OCc3ccc(CO)cc3)O2)CC1 | inactive |
| COc1ccc(N2CCN(CCNC(=O)CCCn3c(=O)[nH]c4cc(Cl)ccc4c3=O)CC2)cc1 | inactive |
| CCn1c2ccccc2c2cc(/C=N/NC(=O)c3cc(O)cc(O)c3)ccc21 | inactive |
| CCn1c(SC(C)C)nnc1-c1c[nH]c2ccccc12 | inactive |
| CCn1c2ccccc2c2cc(/C=N/NC(=O)c3ccncc3)ccc21 | inactive |
| CC1CC(C)C(=O)C(C(CC2CC(=O)NC(=O)C2)OC(=O)CC(=O)c2ccccc2)C1 (stereo unspecified) | inactive |
| COc1cc(C(c2sc3nc(C)nn3c2O)N2CCc3ccccc3C2)cc(OC)c1OC (stereo unspecified) | inactive |
| CCOc1ccccc1NC(=O)Cn1c(=O)sc2ccccc21 | inactive |
| CCOc1cc(Br)cc(/C=N/NC(=O)c2cccnc2)c1O | inactive |
| O=C(NC(c1ccc(Cl)cc1)c1cc(Cl)c2cccnc2c1O)c1cccnc1 (stereo unspecified) | inactive |
| Cc1cc(N2CCOCC2)c2c(N)c(Br)cc(C)c2n1 | inactive |

Source: PubChem BioAssay AID588398 (Broad Institute, 2011)
